Compound activity as filed in PubChem.
Only some compounds are listed: those with a hit (about 3.4% of all), similar ones and a draw of the others.
TEAD-YAP inh = TEAD-YAP interaction inhibition, primary screen, TEAD-YAP interaction inhibitor project, luminescence, HEK-TIYL cells | 640,000 tested, 1.4% active | inhibition, % at 9.12 µM | TEAD-Gal4/YAP UAS-luciferase luminescence; in the data active = inhibition above about 32%;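 note: 0% = median of test compound wells and 100% = reference inhibitor wells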
FBW7 act = FBW7 E3 ligase activators, primary screen, biochemical, AlphaScreen, human. F-box/WD repeat-containing protein 7 (Homo sapiens), Q969H0. AlphaScreen FBW7–phospho-cyclin E peptide binding, activator screen. normalized activity (activation), % at 26.1 µM. 650,000 tested, 0.13% active. AID 1259310, 2017; in the data active = normalized activity above about 1.9%;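 note: purified mutant Fbw7 with reduced substrate affinity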
MITF primary = MITF inhibitors, primary screen, biochemical, AlphaScreen, human | 650,000 tested, 0.91% active | inhibition, % at 2.6 µM | Microphthalmia-associated transcription factor (Homo sapiens), O75030 | AID 1259374, 2018 | AlphaScreen MITF homodimerization, bead proximity signal; in the data active = inhibition above about 50%;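 note: 0% = vehicle wells with protein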
Target sequence (O75030 whole entry, looked up): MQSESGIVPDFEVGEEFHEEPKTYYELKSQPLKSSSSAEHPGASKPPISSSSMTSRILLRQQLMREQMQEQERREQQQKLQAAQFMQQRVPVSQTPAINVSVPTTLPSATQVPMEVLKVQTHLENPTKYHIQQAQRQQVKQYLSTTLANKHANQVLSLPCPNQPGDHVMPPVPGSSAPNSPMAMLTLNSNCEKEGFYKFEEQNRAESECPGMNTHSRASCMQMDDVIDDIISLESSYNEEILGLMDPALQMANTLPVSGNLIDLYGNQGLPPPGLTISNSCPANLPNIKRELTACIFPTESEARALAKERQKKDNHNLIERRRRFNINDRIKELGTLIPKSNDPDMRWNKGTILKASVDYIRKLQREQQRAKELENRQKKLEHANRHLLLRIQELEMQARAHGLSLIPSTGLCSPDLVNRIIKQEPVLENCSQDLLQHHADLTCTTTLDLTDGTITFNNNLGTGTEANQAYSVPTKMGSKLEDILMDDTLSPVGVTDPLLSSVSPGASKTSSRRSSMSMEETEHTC
GPR151 ag = activators of human GPR151, primary screen, cell-based, PathHunter beta-arrestin, luminescence. G-protein coupled receptor 151 (Homo sapiens), Q8TDV0. PathHunter beta-arrestin GPR151 cells. activation, % at 11.2 µM. 650,000 tested, 1% active; in the data active = activation above about 4.9%;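 note: 0% = median of compound wells and 100% = cells with positive control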
GPR151 conf act = GPR151 activators, triplicate retest, confirmation, cell-based, PathHunter beta-arrestin, luminescence. shares compounds with GPR151 ag. AID 1508609, 2020. activation, % at 11.2 µM. 6,700 tested, under 10 active. GPR151 PathHunter beta-arrestin cells, 90 min; % of EA-reagent control over plate median;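 active = mean percent activation across replicates above the confirmation screen cutoff of 4.91%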
GPR119 counter = GPR119 activators in beta-arrestin cells, counter-screen for GPR151 activator project, cell-based, PathHunter beta-arrestin, luminescence, triplicate | shares compounds with GPR151 ag | 90 min; 0 = compound-well median, 100 = enzyme-acceptor control | activation, % at 11.2 µM | 6,700 tested, 0.3% active | AID 1508611, 2020;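 active = mean percent activation in the counterscreen above 29.09%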;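 note: counterscreen on off-target GPR119 to flag nonselective hits from the GPR151 activator screen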
* hit, by the source's call; . = no result shown; ! = a repeat was not active.

SMILES	TEAD-YAP inh	FBW7 act	MITF primary	GPR151 ag	GPR151 conf act	GPR119 counter
CCCN1CCC[C@@H]2Cc3nc(N)ncc3C[C@H]21	-2	0	1	-1	.	.
CCCN(CCC)[C@@H]1CCc2c(F)ccc(O)c2C1	6	0	11	8.5*!	-1	-7
O=C1NC(=O)N(Cc2ccco2)C(=O)/C1=C\c1ccco1	-3	-1	31	-1	.	.
O=C(COc1ccc(Br)cc1)N1CCN(CC2CC=CCC2)CC1 (stereo unspecified)	-1	1	16	9.7*	0	-7
CC(C)OP(=O)(C(O)C(Cl)(Cl)Cl)C12CC3CC(CC(C3)C1)C2 (stereo unspecified)	3	0	8	2	.	.
CC(C)(C)c1cc(C=C(C#N)C#N)cc(C(C)(C)C)c1O	91*	0	-5	6.4*	1	18
Cc1ccc2c(c1)CNc1ccccc1O2	-5	0	6	5.2*	0	-9
Cc1ccccc1-n1c(-c2cccs2)nc2ccccc2c1=O	1	0	6	0	.	.
Cc1ccc(P(=S)(Nc2ccc([N+](=O)[O-])cc2)Nc2ccc([N+](=O)[O-])cc2)o1	15	0	1	0	.	.
COc1cc2c(cc1O)[C@@H]1Cc3ccc(OC)c(O)c3CN1CC2	44*	0	14	6.0*	1	-13
O=C(O)CCn1cc(C=C2C(=O)NC(=O)NC2=O)c(-c2ccc(Br)cc2)n1	15	0	1	5.4*	3	-3
C[C@@H]1O[C@@H](O[C@H]2C[C@@H](O)[C@]3(CO)[C@H]4[C@H](O)C[C@]5(C)[C@@H](C6=CC(=O)OC6)CC[C@]5(O)[C@@H]4CC[C@]3(O)C2)[C@H](O)[C@H](O)[C@H]1O	103*	0	7	5.7*!	3	128*
O=c1c2ccccc2nc(/C=C/c2ccccc2)n1-c1ccccc1	-4	0	6	0	.	.
CC1=C(C#N)C(Nc2cc(C)on2)(C(F)(F)F)C(=O)N1 (stereo unspecified)	0	0	-2	2	.	.
CCOc1cccc(CNC2CN3CCC2CC3)c1 (stereo unspecified)	4	0	-6	6.9*	0	5
CC(C)P(=O)(Nc1ccccc1)C(C)C	4	0	1	8.0*	0	7
N#Cc1c(Cl)c(Cl)nc(N2CCCNCC2)c1Cl	0	0	-5	6.1*	1	13
CN1CCN(c2ccc([N+](=O)[O-])cc2C(F)(F)F)CC1	-2	0	5	1	.	.
CN1C(=O)C(=Cc2ccc(Sc3cccc4ccccc34)o2)C(=O)N(C)C1=O	-10	0	-2	1	.	.
O=C1NC(=S)NC(=O)C1=Cc1ccc(I)o1	3	-2	63*	5.7*	-1	-9
C=C[C@H]1CN2CC[C@H]1C[C@H]2[C@H](O)c1ccnc2ccccc12	20	0	-1	5.4*!	-1	3
CCCCNC(=O)N1c2ccc(C)cc2C2CN(C)CCC21 (stereo unspecified)	5	0	-2	5.9*	-1	6
C=CCc1cc(OC)c2c(c1OC)OCO2	2	0	5	11*	-1	-4
COc1ccc(CC(=O)N2CCN(Cc3nc(-c4ccc(Cl)cc4)cs3)CC2)cc1OC	61*	1	8	15*	0	4
CCOC(=O)C1C2NC(=S)N(c3ccc(Br)cc3)C1(C)Oc1c(OC)cccc12 (stereo unspecified)	21	0	27	1	.	.
SMILES	TEAD-YAP inh	FBW7 act	MITF primary	GPR151 ag	GPR151 conf act	GPR119 counter
NNc1c([N+](=O)[O-])cc2[nH]c(=O)[nH]c2c1[N+](=O)[O-]	19	1	19	-1	.	.
Cc1cc2oc(=O)c3c(c2c(O)c1CN1CCN(C)CC1)CCCC3	6	0	-16	9.3*	0	8
CCOP(=O)(Cc1ccc(C)cc1)OCC	13	0	20	-1	.	.
Cc1csc(NC(=O)c2cccn(Cc3ccc(Cl)cc3)c2=O)n1	-2	0	17	4.9*	-1	-16
C[C@H](N)[C@H](O)c1ccc(O)c(O)c1	-2	0	84*	5.7*!	1	5
CCN1CCN(Cc2cccc(Br)c2)CC1	5	0	16	1	.	.
COc1cccc(OC)c1C1=NCC(=O)Nc2c1oc1ccc(Br)cc21	58*	0	5	5.7*	0	-4
CC12C=CC(C)(O1)C1C(=O)N(c3ccc(Cl)c(C(F)(F)F)c3)C(=O)C12 (stereo unspecified)	0	0	-15	1	.	.
C[C@H]1CC[C@@H]2[C@@H](C)[C@H]3[C@H](CC4[C@@H]5CC=C6CC(O[C@@H]7O[C@H](CO)C(O[C@@H]8O[C@@H](C)[C@H](O)[C@@H](O)[C@H]8O)[C@H](O)[C@H]7O[C@@H]7O[C@@H](C)[C@H](O)[C@@H](O)[C@H]7O)CC[C@]6(C)[C@H]5CC[C@@]43C)N2C1 (stereo partly specified)	-12	0	11	7.2*	3	18
CN1CCN(c2ccc([N+](=O)[O-])cc2C=O)CC1	1	0	13	5.9*	1	7
COc1ccc2oc3c(c2c1)NC(=O)CN=C3c1ccccc1	-11	0	13	6.9*	1	-1
CC(C)C(=O)NC(Oc1ccccc1[N+](=O)[O-])C(Cl)(Cl)Cl (stereo unspecified)	2	0	-5	0	.	.
COc1cccc(N2CCN(Cc3ccccc3[N+](=O)[O-])CC2)c1	6	0	41	-1	.	.
CCN1CCN(C(=O)c2ccc(N3CCC(NC(C)Cc4ccsc4)CC3)cc2)CC1 (stereo unspecified)	0	0	13	1	.	.
COc1ccc(C2C([N+](=O)[O-])=C(N)Oc3c2c(=O)oc2ccccc32)cc1OC (stereo unspecified)	-7	0	19	1	.	.
CCn1c(/C=C/C=C2\N(C)c3ccccc3C2(C)C)[n+](Cc2ccccc2)c2ccccc21	92*	0	-5	8.7*	3	27
CCOP(=O)(OCC)C(NC(=O)c1ccccc1Cl)C(Cl)(Cl)Cl (stereo unspecified)	13	0	-9	-1	.	.
O=C1NC(=O)C(=Cc2cc(Cl)ccc2OCc2ccc(C(=O)O)cc2)C(=O)N1	0	-1	5	1	.	.
O=C(Nc1cccc([N+](=O)[O-])c1)C(O)(c1ccccc1)c1ccccc1	-17	0	10	-1	.	.
COc1ccc(CN2CCN(c3ccc(F)cc3)CC2)c(OC)c1	1	0	23	-1	.	.
CCOC(=O)C1(c2ccccc2)CCN(CC(=O)c2ccc(Br)cc2)CC1	0	0	-6	-2	.	.
CN1CCN(c2ccc([N+](=O)[O-])c(NCCO)c2)CC1	0	0	-4	11*	0	1
C=C(C)[C@@H]1C2C(=O)O[C@H]1[C@H]1OC(=O)[C@@]34OC3C[C@]2(O)[C@@]14C (stereo partly specified)	5	0	18	7.9*!	0	-10
